Inconclusive results are not listed. Activity calls are given as the source filed them. Unless noted, the call rests on the fitted dose curve; in most records, active means well fitted curve in either direction with a large enough effect (not every such curve was filed as active); inconclusive means small, poorly fitted or top-dose-only effect, or another doubt; inactive means flat fitted curve, though single readings scatter.
What was measured:
[1] = AP1 Signaling Pathway (AID 357); settings: ME-180 AP-1-bla reporter, EGF-induced, beta-lactamase ratio, 5 h; at 17.2 µM (top of the series) unless noted;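 further: ME-180 reporter cells stimulated with EGF at its EC50 level; on the % scale 0 is the no-effect control and ±100 the full control effect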
Summary of the method: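 Cells are seeded overnight, exposed to compound titrations and an EC50 level of EGF for 5 hours at 37 °C, then loaded with CCF4 dye for 2.5 hours. Beta-lactamase activity under the AP-1 element is read as a blue/green ratio.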

[2] = Stat Signaling Pathway (AID 446); settings: ME-180 SIE beta-lactamase reporter, IL-6 stimulated, 5 h; at 17.2 µM (top of the series) unless noted;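 further: ME-180 cervical cancer cells given 40 pM IL-6 alongside compound; SIE-controlled beta-lactamase reporter measured as 460/530 nm FRET emission ratio; on the % scale 0 is the no-effect control and ±100 the full control effect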
Summary of the method: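 Overnight-plated ME-180 cells bearing a STAT Inducible Element beta-lactamase reporter; 5 h co-exposure to compound and 40 pM IL-6; values normalized to 300 pM IL-6 and 125 nM JAK inhibitor controls.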

[3] = target: Glucocorticoid receptor (Homo sapiens) (UniProt P04150); assay: GR-GFP Redistribution (AID 450;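 active means compounds whose dose series gives a full or clear partial fitted curve of increased nuclear translocation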; further: potency means the concentration at half of the fitted maximal effect)
[4] = qHTS Assay for Identification of Small Molecule Agonists for Hypoxia Response Element Signaling Pathway (AID 914; active means well fitted activation curve with a large enough effect in the signal ratio, with a control signal flat, not every such curve was filed as active; the % refers to the signal ratio; further: potency means the concentration at half of the fitted maximal effect; on activation: % of control where 0% means no effect); settings: ME-180 (cervical carcinoma) HRE-bla reporter, beta-lactamase ratio, CoCl2, 17 h; activation: hits give high values
Summary of the method: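 A beta-lactamase reporter under hypoxia response element control in ME-180 cells served as the system. Compound titrations plus EC50 CoCl2 ran 17 h at 37 degrees Celsius; AC50 values were fitted from %Activity.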

[5] = target: Glucocorticoid receptor (Homo sapiens) (UniProt P04150); assay: GR-EFC Redistribution (AID 451; calls by dose curve; further: potency means the concentration at half of the fitted maximal effect); settings: CHO-K1 GR-EFC translocation, beta-gal luminescence, 2 h
Summary of the method: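 CHO-K1 cells stably expressing nuclear-localized β-gal enzyme acceptor and GR fused C-terminally to the enzyme donor fragment; ligand-driven nuclear translocation restores β-gal by complementation. Compounds titrated up to 46 uM final, 2 h at 37 °C; luminescence read.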

[6] = target: Mitogen-activated protein kinase 10 (Mus musculus) (UniProt Q61831); assay: JNK3 AlphaScreen Assay (AID 530);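 further: kinase came from lysate of stimulated human HepG2 cells; signal reports phosphorylation of biotinylated GST-cJun 1-79 at Ser73 with 10 µM ATP; on the % scale 0 is the no-effect control and ±100 the full control effect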
Summary of the method: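 Biotinylated GST-cJun(1-79) served as substrate for JNK3 in HepG2 lysates stimulated with IL-1beta and TNF-alpha. ATP was 10 uM final, pH 7.6. Ser73 phosphorylation was quantified by AlphaScreen (680 nm excitation).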

[7] = Confirmation and Secondary Assay for Modulators of Hemoglobin Beta Chain Splicing at IVS2 654 locus (AID 910; active means well fitted curve in the direction sought with a large enough effect; an effect the other way counts as inactive or inconclusive;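 further: per-well total GFP intensity by laser scanning cytometry after 2-day treatment; % of control where 0% means no effect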)
Summary of the method: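 HeLa cells stably carrying EGFP interrupted by mutant beta-globin IVS2-654 intron (CMV-driven) were treated with compound for 2 days at 37C; corrected splicing was scored as total peak GFP intensity per well (488 nm excitation, 500-520 nm emission).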

[8] = Confirmation and Secondary Assay for Modulators of Hemoglobin Beta Chain Splicing at IVS2 705 locus (AID 930; active means well fitted curve in the direction sought with a large enough effect; an effect the other way counts as inactive or inconclusive;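 further: HeLa cells stably expressing the EGFP-705 splicing reporter; GFP fluorescence per well restored by corrected splicing of the IVS2-705 intron in EGFP; % of control where 0% means no effect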)
Summary of the method: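 Fluorescence gain (488 nm laser, 500-520 nm PMT) reflects restored correct splicing of a mutant IVS2-705 intron inside EGFP in stably transfected HeLa cells after 2-day compound treatment.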

[9] = target: Cytochrome P450 3A4 (Homo sapiens) (UniProt P08684); assay: qHTS Assay for Activators of Cytochrome P450 3A4 (AID 885; active means well fitted curve in the direction sought with a large enough effect; an effect the other way counts as inactive or inconclusive; further: nearly all actives have a fitted effect of over 65% in size)
Summary of the method: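 Using 20nM recombinant human CYP3A4 in potassium phosphate (200mM), substrate Luciferin-PPXE at 25uM, luminescent luciferin detection followed a 60-min RT NADPH reaction; data scaled to 57 uM ketoconazole.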

[10] = target: DNA dC->dU-editing enzyme APOBEC-3G (Homo sapiens) (UniProt Q9HC16); assay: qHTS for inhibitors of Vif-A3G interactions: Validation (AID 588379; active means well fitted curve in the direction sought with a large enough effect; an effect the other way counts as inactive or inconclusive; further: 0% is about no effect)
Summary of the method: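 Yellow fluorescence (Ex 488, Em 500-530) of Vif-coexpressing HeLa A3G-eYFP cells, scanned by Acumen cytometer, reports blocked A3G degradation. Cells plated at 700/well overnight at 37 deg C before compound addition, then a further overnight compound incubation at 37 deg C.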

[11] = target: 3',5'-cyclic-AMP phosphodiesterase 4B (Homo sapiens) (UniProt Q07343); assay: qHTS Assay for Inhibitors of PDE-IV (AID 607; active means well fitted activation curve with a large enough effect in the main read-out, with a control signal flat, not every such curve was filed as active; further: % of control where 0% means no effect)
Summary of the method: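 Live HEK293 cells with a modified cyclic nucleotide-gated (CNG) channel report intracellular cAMP via membrane-potential dye fluorescence (ex 535/em 590 nm). Endogenous PDE-IV was targeted. Compounds were tested at up to 22.9 uM final; RO 20-1724 100 uM served as control.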

Chain of Glucocorticoid receptor (Homo sapiens) (P04150 whole entry, looked up, the tested form may be a part): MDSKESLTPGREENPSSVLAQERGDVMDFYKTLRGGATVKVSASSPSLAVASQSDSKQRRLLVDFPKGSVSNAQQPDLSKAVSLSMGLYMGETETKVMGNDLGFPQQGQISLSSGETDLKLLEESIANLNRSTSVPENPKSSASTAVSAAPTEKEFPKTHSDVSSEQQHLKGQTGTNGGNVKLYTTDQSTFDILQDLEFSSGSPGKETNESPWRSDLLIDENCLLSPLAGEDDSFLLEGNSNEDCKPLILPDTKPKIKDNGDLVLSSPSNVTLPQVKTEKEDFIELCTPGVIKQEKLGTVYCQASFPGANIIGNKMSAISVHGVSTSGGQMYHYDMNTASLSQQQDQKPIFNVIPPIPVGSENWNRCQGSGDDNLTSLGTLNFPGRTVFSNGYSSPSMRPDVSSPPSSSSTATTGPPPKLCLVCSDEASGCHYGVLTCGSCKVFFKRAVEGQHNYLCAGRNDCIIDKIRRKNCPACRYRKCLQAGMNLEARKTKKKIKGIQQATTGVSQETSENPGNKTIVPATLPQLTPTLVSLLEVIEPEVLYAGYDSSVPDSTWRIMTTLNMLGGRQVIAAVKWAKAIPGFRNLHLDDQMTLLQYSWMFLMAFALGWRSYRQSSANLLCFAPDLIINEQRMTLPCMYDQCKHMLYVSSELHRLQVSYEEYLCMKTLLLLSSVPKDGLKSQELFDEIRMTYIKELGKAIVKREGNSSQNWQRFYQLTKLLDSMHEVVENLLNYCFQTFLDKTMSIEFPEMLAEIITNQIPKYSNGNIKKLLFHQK
Chain of 3',5'-cyclic-AMP phosphodiesterase 4B (Homo sapiens) (Q07343 whole entry, looked up): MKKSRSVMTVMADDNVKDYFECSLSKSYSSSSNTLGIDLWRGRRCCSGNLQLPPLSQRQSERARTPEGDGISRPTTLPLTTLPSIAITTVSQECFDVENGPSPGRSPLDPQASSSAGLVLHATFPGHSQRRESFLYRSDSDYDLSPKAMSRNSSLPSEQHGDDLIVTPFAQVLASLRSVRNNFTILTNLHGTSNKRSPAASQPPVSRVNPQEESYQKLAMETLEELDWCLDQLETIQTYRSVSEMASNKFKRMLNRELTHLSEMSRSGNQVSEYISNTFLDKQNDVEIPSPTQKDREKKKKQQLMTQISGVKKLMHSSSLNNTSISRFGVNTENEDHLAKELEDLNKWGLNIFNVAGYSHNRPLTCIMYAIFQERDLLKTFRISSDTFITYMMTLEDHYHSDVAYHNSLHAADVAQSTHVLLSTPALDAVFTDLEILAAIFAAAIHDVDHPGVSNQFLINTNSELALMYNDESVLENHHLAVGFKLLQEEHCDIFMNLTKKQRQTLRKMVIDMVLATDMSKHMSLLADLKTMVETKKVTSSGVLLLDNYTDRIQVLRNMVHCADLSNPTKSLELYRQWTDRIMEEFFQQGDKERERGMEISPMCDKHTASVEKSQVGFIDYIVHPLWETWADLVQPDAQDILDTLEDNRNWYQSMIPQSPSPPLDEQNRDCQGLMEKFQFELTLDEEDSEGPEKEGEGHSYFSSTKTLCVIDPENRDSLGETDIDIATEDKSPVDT
Chain of DNA dC->dU-editing enzyme APOBEC-3G (Homo sapiens) (Q9HC16 whole entry, looked up): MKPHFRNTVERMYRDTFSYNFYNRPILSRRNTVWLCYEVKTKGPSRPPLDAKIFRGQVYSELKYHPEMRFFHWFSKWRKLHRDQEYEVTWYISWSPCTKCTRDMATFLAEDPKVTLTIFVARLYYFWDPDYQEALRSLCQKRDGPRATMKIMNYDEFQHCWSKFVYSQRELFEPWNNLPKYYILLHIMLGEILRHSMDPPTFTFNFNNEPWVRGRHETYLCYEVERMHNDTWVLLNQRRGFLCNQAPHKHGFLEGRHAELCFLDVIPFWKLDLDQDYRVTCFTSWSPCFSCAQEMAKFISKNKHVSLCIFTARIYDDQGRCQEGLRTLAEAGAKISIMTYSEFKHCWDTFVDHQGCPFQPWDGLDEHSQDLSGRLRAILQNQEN
Chain of Cytochrome P450 3A4 (Homo sapiens) (P08684 whole entry, looked up): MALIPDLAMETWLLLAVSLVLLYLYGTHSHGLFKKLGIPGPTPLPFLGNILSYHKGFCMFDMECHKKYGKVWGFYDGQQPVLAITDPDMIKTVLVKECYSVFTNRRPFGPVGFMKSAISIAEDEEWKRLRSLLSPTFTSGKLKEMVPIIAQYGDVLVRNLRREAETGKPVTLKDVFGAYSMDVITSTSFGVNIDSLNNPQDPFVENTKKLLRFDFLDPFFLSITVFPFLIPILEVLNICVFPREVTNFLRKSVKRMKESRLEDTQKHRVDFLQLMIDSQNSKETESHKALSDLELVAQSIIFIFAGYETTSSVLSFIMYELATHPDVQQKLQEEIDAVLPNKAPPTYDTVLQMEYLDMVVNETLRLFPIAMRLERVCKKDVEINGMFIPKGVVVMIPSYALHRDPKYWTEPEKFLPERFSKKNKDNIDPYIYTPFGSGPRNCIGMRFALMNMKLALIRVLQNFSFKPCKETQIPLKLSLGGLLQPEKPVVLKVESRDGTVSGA

CC1(C)CCN(Cc2ccccc2)C1CC#N (configuration not stated)
inactive: activity change, negative = inhibition [1] -13.4% | activity, negative = inhibition [2] 6.87% | Potency [3] > 20.6 µM | activation [4] 7.94%

Cc1cc(C)n(C(=O)CNC(=O)c2ccc3c(c2)OCCO3)n1
inactive: activity change, negative = inhibition [1] -0.109% | activity, negative = inhibition [2] 7.28% | Potency [3] > 20.6 µM | activation [4] -10.8%

Cc1cccc(CNc2ccnc(-c3ccc(N(C)C)cc3)n2)c1
inactive: activity change, negative = inhibition [1] -16% [at 7.69 µM] | activity, negative = inhibition [2] -22.6% [at 7.69 µM] | Potency [3] > 46 µM | Potency [5] > 46 µM | Potency [6] | Potency [7] | Potency [8]

COC1=CC(=O)CC(C)C12Oc1c(Cl)c(OC)cc(OC)c1C2=O (configuration not stated)
inactive: activity change, negative = inhibition [1] -16.1% | activity, negative = inhibition [2] 4.38% | Potency [3] > 20.6 µM | Potency [9] | outcome [10]

Cc1sccc1C1C(C#N)=C(N)SC(N)=C1C#N
inactive: activity change, negative = inhibition [1] -12.4% | activity, negative = inhibition [2] -25.4% | Potency [3] > 20.6 µM

Cc1ccc(S(=O)(=O)c2cc3c(=O)n4ccccc4nc3n(C)c2=N)cc1
inactive: activity change, negative = inhibition [1] 23.8% | activity, negative = inhibition [2] 26.2% | Potency [3] > 20.6 µM
active: Potency [4] 7.94 µM

COc1ccc2c(c1OC)C(=O)N1c3ccccc3C(=O)N(c3ccccc3)C21 (configuration not stated)
inactive: activity change, negative = inhibition [1] -9.35% | activity, negative = inhibition [2] 0.163% | Potency [3] > 20.6 µM

c1ccc2c(c1)NC(c1ccncc1)n1c-2nc2ccccc21 (configuration not stated)
inactive: activity change, negative = inhibition [1] -17.1% | activity, negative = inhibition [2] -7.32% | Potency [3] > 20.6 µM | activation [4] 15.3%

C[N+](C)(C)CCN(Cc1cccs1)c1ccccn1
inactive: activity change, negative = inhibition [1] -6.68% [at 7.69 µM] | activity, negative = inhibition [2] -4.68% [at 7.69 µM] | Potency [3] > 46 µM | Potency [5] > 9.22 µM | activity change, negative = inhibition [6] 0.454% [at 11.4 µM] | Potency [11] | activation [4] 3.56%

C[C@H](CCC(=O)O)[C@H]1CC[C@@H]2[C@H]3CC[C@H]4C[C@@H](O)CC[C@@]4(C)[C@H]3CC[C@]21C
inactive: activity change, negative = inhibition [1] 13.9% | activity, negative = inhibition [2] -1.14% | Potency [3] > 20.6 µM | Potency [5] > 20.6 µM | Potency [6] | Potency [11]
